Test [1] concerns Staphylococcus aureus. The settings on record: Concentration 20 uM; ASSAY_TEST Inhibition of Bacterial Growth; detection method Absorption (OD600); MEDIA CAMHB; plate type 384well; NBS; CORNING #3640; time 18 hr.
Test [2] relates to Escherichia coli. The conditions noted are these: Concentration 20 uM; ASSAY_TEST Inhibition of Bacterial Growth; detection method Absorption (OD600); MEDIA CAMHB; plate type 384well; NBS; CORNING #3640; time 18 hr.

Each structure is given as a SMILES string. Results with a measured potency or affinity are listed apart.

As for `CC(COc1ccccc1)N(CCCl)Cc1ccccc1.Cl` (stereo not given) [PHENOXYBENZAMINE HYDROCHLORIDE], the Inhibition (as a rule, the drop in the measured response relative to a control, in per cent) turned out to be 12.58% in test [1] and 3.59% in test [2].
On the same counts, the results for `CCN(CC)CCOC(=O)C(O)(c1ccccc1)c1ccccc1.Cl` are 13% and -0.91%.
Consider `CN[C@@H]1C[C@@H](c2ccc(Cl)c(Cl)c2)c2ccccc21.Cl` [INDATRALINE HYDROCHLORIDE], for which the Inhibition in test [1] is -18.12%; in test [2] it was 7.7%.
The like results for `Cl.O[C@@H]1CCCC[C@H]1N1CCC(c2ccccc2)CC1` were, in that order, 14.8% and 1.48%.
On the same counts, the results for `COc1cc([C@@H]2c3cc4c(cc3[C@H](O)[C@H]3COC(=O)[C@H]23)OCO4)cc(OC)c1OC` [PODOFILOX] are 6.19% and 3.91%.
On the same counts, the results for `COc1cc(-c2ccc(=O)[nH]n2)ccc1OC(F)F` [ZARDAVERINE] are 7.7% and -1.99%.
As for `COc1cc(CNC(=O)CCCC/C=C\C(C)C)ccc1O` [ZUCAPSAICIN], the Inhibition in test [1] is listed as 14.17%; in test [2], 0%.
The like results for `Br.COc1ccc2c(c1)[C@]13CCCC[C@@H]1[C@H](C2)N(C)CC3.O` [DEXTROMETHORPHAN HYDROBROMIDE] were, in that order, 17.11% and 4.79%.
The like results for `CCOC(=O)C1=C(COCCN)NC(C)=C(C(=O)OC)C1c1ccccc1Cl` (stereo not given) [AMLODIPINE] were, in that order, -19.31% and 5.81%.
As to `C[N+]1(C)CCCC(OC(=O)C(O)(c2ccccc2)c2ccccc2)C1.[Br-]` (stereo not given) [MEPENZOLATE BROMIDE], the Inhibition in test [1] came to 1.79%; in test [2], 3.23%.
The like results for `Br.Br.CN1CC[C@]2(c3cccc(O)c3)Cc3nc4ccccc4cc3C[C@H]2C1.O` were, in that order, 5.38% and 1.66%.
The like results for `Cn1c(=O)c2nc[nH]c2n(C)c1=O.O` [THEOPHYLLINE] were, in that order, -24.23% and 7.82%.
Regarding `C[N+]1(C)CCC(OC(=O)C(O)(c2ccccc2)C2CCCC2)C1.[Br-]` (stereo not given) [GLYCOPYRRONIUM BROMIDE], the Inhibition in test [1] amounted to 11.8%.
As to `Br.CN1[C@@H]2CC(OC(=O)[C@H](CO)c3ccccc3)C[C@H]1[C@@H]1O[C@@H]12.O.O.O` (stereo not given in full), the Inhibition in test [1] worked out at 15.22%.
Turning to `c1ccc2c(c1)Nc1ccccc1S2` [PHENOTHIAZINE], the Inhibition in test [1] was -22.92%; in test [2] it was 9.21%.
For the molecule `CN1[C@@H]2CC[C@H]1C[C@@H](OC(=O)c1c[nH]c3ccccc13)C2.Cl`, the Inhibition in test [1] is given as 18.1%; in test [2], -3.68%.
On the same counts, the results for `CC(O)(CS(=O)(=O)c1ccc(F)cc1)C(=O)Nc1ccc(C#N)c(C(F)(F)F)c1` (stereo not given) [BICALUTAMIDE] are -1.51% and 6.59%.
The like results for `CC(C(=O)O)c1ccc(-c2ccccc2)c(F)c1` (stereo not given) [FLURBIPROFEN] were, in that order, 10.54% and -5.67%.
The like results for `NC(=O)C[S+]([O-])C(c1ccccc1)c1ccccc1` (stereo not given) [MODAFINIL] were, in that order, 3.29% and 4.2%.
As for `c1cncc([C@@H]2CCCN2)c1` [NORNICOTINE], the values for the Inhibition in test [1] and in test [2] were 12.8% and -3.23%, respectively.
In the case of `C[C@H](CCC(=O)O)[C@H]1CC[C@H]2[C@@H]3C(=O)C[C@@H]4CC(=O)CC[C@]4(C)[C@H]3CC(=O)[C@]12C` [DEHYDROCHOLIC ACID], the Inhibition was determined as 8.43% in test [1] and 9.29% in test [2].
On the same counts, the results for `CN1CC[C@@]23CCCC[C@@H]2[C@@H]1Cc1ccc(O)cc13.O=C(O)C(O)C(O)C(=O)O` are 4.84% and 6.67%.
On the same counts, the results for `Cl.O.Oc1ccc2c3c1O[C@H]1c4[nH]c5ccccc5c4C[C@@]4(O)C(C2)N(CC2CC2)CC[C@]314` are -20.11% and 6.59%.
The like results for `CC(C)CC(N(C)C)C1(c2ccc(Cl)cc2)CCC1` (stereo not given) [SIBUTRAMINE] were, in that order, 0.87% and 6.8%.
Turning to `CC[C@]1(O)CC[C@H]2[C@@H]3CCC4=CCCC[C@@H]4[C@H]3CC[C@@]21C` [ETHYLESTRENOL], the Inhibition in test [1] is given as -6.51%; in test [2] it was 3.02%.
`CC1CCC[C@H](O)CCCCCc2cc(O)cc(O)c2C(=O)O1` (stereo not given in full): the results for the Inhibition in test [1] and in test [2] were 10.2% and 1.45%, respectively.
In the case of `Cl.O=C1CC[C@@]2(O)[C@H]3Cc4ccc(O)c5c4[C@@]2(CCN3CC2CC2)[C@H]1O5` [NALTREXONE HYDROCHLORIDE], the figures for the Inhibition in test [1] and in test [2] were 14.26% and 5.04%, respectively.
As to `CC(NC(C)(C)C)C(=O)c1cccc(Cl)c1.Cl` (stereo not given) [BUPROPION HYDROCHLORIDE], the Inhibition in test [1] is given as -23.91%; in test [2], 5.32%.
Take `CN(C)CCOc1ccc(/C(=C(/CCCl)c2ccccc2)c2ccccc2)cc1.O=C(O)CC(O)(CC(=O)O)C(=O)O` [TOREMIFENE CITRATE]: the Inhibition in test [1] is 24.11%; in test [2] it was -1.37%.
On the same counts, the results for `Br.COc1ccc2c3c1O[C@H]1C[C@@H](O)C=C[C@@]31CCN(C)C2` [GALANTAMINE HYDROBROMIDE] are 13.66% and 3.62%.
On the same counts, the results for `CS(=O)(=O)Nc1ccc(Cc2noc(-c3ccc4[nH]cc(CCN)c4c3)n2)cc1.O.O` are 12.02% and 7.87%.

(Values after ChEMBL document CHEMBL4513141, “CO-ADD screening of NIH (USA) - Clinical Collection” (2021).)
